# Assay outcomes (PubChem)
# Cardio protect – cardioprotection against H2O2-induced cell death, primary screen, uHTS, H9c2 cells, ATPLite luminescence; AID 588492, 2011; H9c2 cardiomyocytes, H2O2 injury protection, 2 h; protection from H2O2 cell death, % at 20 µM; actives 0.63% (n = 360,000);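 active means compounds giving at least 50% protection of heart cells from peroxide-induced death in the single-dose screen, raw or plate-pattern-corrected value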;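 further: 0% = DMSO wells with peroxide and 100% = DMSO wells without peroxide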
# PHOSPHO1 block – PubChem AID 1565; recombinant PHOSPHO1, absorbance phosphatase assay; actives 1.1% (n = 290,000); inhibition, % at 13.3 µM; in the data active means inhibition above about 60%
# Calb FLC – C. albicans growth inhibition with fluconazole, primary screen, CaCi-2 strain, Alamar Blue fluorescence. C. albicans CaCi-2 (fluconazole-resistant clinical isolate) + fluconazole, 48 h. growth inhibition, % (concentration not given with the values). actives 0.57% (n = 300,000). AID 1979, 2009;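 active means growth inhibition above about 58% in most replicates, limit read from the data, passing the limit was not always enough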;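 further: all wells also contain fluconazole at 8 µg/ml as a sub-toxic cotreatment; 0% = median of DMSO wells and 100% = median of geldanamycin control wells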
# Efflux pump mplx – inhibitors of Candida efflux pumps in yeast, primary screen, S. cerevisiae, Nile Red, multiplex | S. cerevisiae Candida pump triplex | inhibition, % at 10 µM | actives 0.44% (n = 330,000) | AID 485275, 2010;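 active means plate passing quality check with inhibition over a set limit, or well fluorescence over plate mean plus 4 SD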;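 further: Nile Red retained in pooled yeast measured as flow cytometry median fluorescence; 0% = buffer negative control and 100% = Enniatin B positive control; higher means more Nile Red kept so more efflux inhibition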
# KCC2 mod – KCC2 cotransporter modulators, thallium flux, primary screen, cell-based, HEK293 KCC2, FluoZin-2 fluorescence, MLSMR; KCC2 cells, thallium flux FluoZin-2 fluorescence; AID 1456, 2008; actives 2.2% (n = 190,000); Solute carrier family 12 member 5 (Homo sapiens), Q9H2X9; B-score of Tl+ flux slope (higher = more flux/activation; lower = inhibition) at 10 µM;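 active means thallium flux slope and its plate-corrected score both differing from the plate sample mean at a set confidence after two filtering rounds, in either direction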;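 further: slope of fluorescence scaled to starting intensity during 10 to 20 s after thallium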
# Target sequence (Q9H2X9 whole entry, looked up): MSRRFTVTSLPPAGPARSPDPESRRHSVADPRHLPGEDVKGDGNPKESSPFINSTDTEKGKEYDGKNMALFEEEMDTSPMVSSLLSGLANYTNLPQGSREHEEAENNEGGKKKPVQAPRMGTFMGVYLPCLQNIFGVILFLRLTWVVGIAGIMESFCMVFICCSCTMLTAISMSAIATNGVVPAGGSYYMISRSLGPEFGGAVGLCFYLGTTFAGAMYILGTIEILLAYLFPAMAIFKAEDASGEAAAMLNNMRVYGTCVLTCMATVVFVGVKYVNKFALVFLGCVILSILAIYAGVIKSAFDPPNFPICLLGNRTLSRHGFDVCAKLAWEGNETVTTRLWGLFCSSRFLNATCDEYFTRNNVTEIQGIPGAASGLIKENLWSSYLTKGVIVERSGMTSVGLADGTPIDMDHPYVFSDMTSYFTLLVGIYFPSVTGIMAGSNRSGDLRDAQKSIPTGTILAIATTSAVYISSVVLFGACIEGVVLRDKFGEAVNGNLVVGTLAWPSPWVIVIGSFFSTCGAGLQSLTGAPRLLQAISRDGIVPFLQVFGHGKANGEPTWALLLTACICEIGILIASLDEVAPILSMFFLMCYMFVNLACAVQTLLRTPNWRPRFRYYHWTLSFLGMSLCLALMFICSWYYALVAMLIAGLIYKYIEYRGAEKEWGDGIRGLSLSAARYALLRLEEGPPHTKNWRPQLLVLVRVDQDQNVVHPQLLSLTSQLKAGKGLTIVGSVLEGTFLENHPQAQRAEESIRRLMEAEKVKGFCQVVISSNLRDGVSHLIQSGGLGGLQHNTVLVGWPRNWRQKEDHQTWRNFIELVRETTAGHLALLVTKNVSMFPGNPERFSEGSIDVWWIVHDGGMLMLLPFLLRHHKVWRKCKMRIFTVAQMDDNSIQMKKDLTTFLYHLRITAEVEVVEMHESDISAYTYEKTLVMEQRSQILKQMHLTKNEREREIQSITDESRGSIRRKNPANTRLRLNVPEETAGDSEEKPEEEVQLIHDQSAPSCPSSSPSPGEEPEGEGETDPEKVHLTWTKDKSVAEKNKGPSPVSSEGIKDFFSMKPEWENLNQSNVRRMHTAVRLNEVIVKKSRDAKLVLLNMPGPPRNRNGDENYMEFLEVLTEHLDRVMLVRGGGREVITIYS
# An asterisk follows results filed as active; x = not tested or not shown. Sampled rows, rich in hits. Any-hit rate of the full collection: about 3.3%.
SMILES,Cardio protect,PHOSPHO1 block,Calb FLC,Efflux pump mplx,KCC2 mod
Cc1ccc(-n2c(-c3cnccn3)n[nH]c2=S)c(Br)c1,1,-109,5,0,x
Cc1nn2cc(-c3ccc(Cl)cc3)nc2s1,-9,-6,1,0,x
N#CC1=C2SCN(Cc3ccco3)CN2C(=O)CC1c1c(F)cccc1Cl (centres undefined),16,79*,-5,0,x
COc1ccc(C(C)=O)c(Oc2cc(NN3CCCCC3)c([N+](=O)[O-])cc2[N+](=O)[O-])c1,-2,-24,0,0,x
CCc1cc(C(=O)OC)c(NC(=O)CN2CCN(C(=O)C3CCCO3)CC2)s1 (centres undefined),5,41,3,0,x
O=C(OCC#CCSc1nnc(-c2cccc3ccccc23)o1)c1ccc2ccccc2c1,-14,x,x,0,x
S=c1[nH]nc(C2CC2)n1Cc1ccco1,6,81*,10,0,-1.1
O=C(Cn1cnc2ccccc2c1=O)N1CCc2ccccc2C1,2,63*,25,0,0.048
COc1ccccc1OCC(=O)Nc1cc(C(F)(F)F)ccc1-n1cncn1,5,x,0,0,x
COc1ccc(C(=O)Nc2cccc(C(=O)N3CCCCC3)c2)cc1,-9,66*,9,0,x
N#C/C(=N/Nc1ccc(OC(F)(F)F)cc1)C(N)=S,-20,20,81*,0,-3.1
S=c1nc(-c2ccccc2Cl)[nH][nH]1,-1,24,9,0,x
COCCNC(=O)/C(C#N)=C/c1cc(C(C)C)c(OC)cc1C,-5,61*,4,0,-0.11
O=C(c1cccs1)N1C[C@@H](n2cc(C3CC3)nn2)[C@H](O)C[C@@H]1c1ccccc1,10,x,x,x,x
COc1ccc(C(=O)N/C(=C/c2cccnc2)C(=O)Nc2cccc(C(C)=O)c2)cc1OC,-2,0,-7,0,x
CCN(CC)C(=O)c1nc[nH]c1C(=O)O[C@@H](C)c1ccccc1,6,x,x,0,x
COc1cc(C2N(Cc3ccccc3)CCN2Cc2ccccc2)ccc1OC(C)=O,-1,25,3,0,x
NC(=O)C1CCN(c2nc(-c3ccccc3Br)cs2)CC1,x,x,x,0,x
CCN(CC)C(=O)/C(=C/c1ccc2c(c1)OCO2)NC(=O)c1ccc(Br)cc1,1,-2,91*,0,0.69
Cc1cc(O)ccc1NC(=S)NC(=O)c1cncc(Br)c1,25,8,87*,0,x
C=CCc1c(C)nc(SC)nc1Nc1ccc(C(=O)O)cc1,6,-11,1,0,-0.88
CCn1c(C(c2ccccc2)c2ccccc2)n[nH]c1=S,-7,100*,2,0,x
O=C(N/N=C/c1ccccc1)c1cc[n+]([O-])cc1,6,35,0,0,x
OCCNCCO,6,-13,-2,0,x
O=C(Nc1ccc(C(F)(F)F)cc1)c1csc(-c2ccncc2)n1,-8,64*,-4,0,0.61
SMILES,Cardio protect,PHOSPHO1 block,Calb FLC,Efflux pump mplx,KCC2 mod
C=CCOc1ccc(/C=C2\SC(=S)N(NS(=O)(=O)c3ccc(C)cc3)C2=O)cc1,-4,20,88*,0,x
COc1ccc(C2Nc3ccc4ccccc4c3-c3c2c(=O)oc2ccccc32)cc1 (centres undefined),30,16,7,1.7*,0.56
S=c1[nH]nc(C2CCCCC2)n1/N=C/c1ccncc1,-3,-116,33,0,1.1
CC(C)c1ccc(C(=O)CSc2ncn[nH]2)cc1,-4,100*,6,0,0.018
COc1ccc2ccc(OCC(=O)Nc3cc(C)on3)cc2c1,13,x,x,0,x
CN(CC(=O)Nc1ccc(Cl)c(C(F)(F)F)c1)C(=O)Cc1n[nH]c(=O)c2ccccc12,30,x,0,0,x
CC(=O)Nc1ccc(C(=O)OCCCOC(=O)c2ccc(NC(C)=O)cc2)cc1,10,48,3,0,x
Cc1[nH]c2ccccc2c1/C=N/NC(=O)CNC(=O)c1cccs1,5,19,-1,0,-0.98
Cc1nn(-c2ccccc2)nc1C(=O)Nc1cccc(C(=O)NC2CC2)c1,61*,x,x,x,x
CN(C)c1ccc(Nc2nc(-c3cccnc3)cs2)cc1,-21,81*,4,0,x
COc1cc(-c2cc(C(=O)Nc3ccc(S(=O)(=O)NCc4ccco4)cc3)c3ccccc3n2)cc(OC)c1OC,61*,-2,-2,0,0.75
O=C(O)C1=C[C@@H](c2csc3ccccc23)C[C@@H](OCc2ccc(CO)cc2)O1,0,30,-5,0,-3.1*
Cc1ccc(N(CCC#N)C(=O)CSc2nc3ccccc3c(=O)[nH]2)cc1,80*,x,x,0,x
Cc1ccccc1C1c2[nH]c3ccccc3c2C[C@H]2C(=O)N(c3ccccc3C(=O)NCCCN3CCOCC3)C(=O)N12 (some centres undefined),55*,29,14,0,x
Cc1ccnn1CCC(=O)N1CCCC(Nc2ccc(F)c(F)c2)C1 (centres undefined),0,12,-4,0,x
COC(=O)c1[nH]c2c(c1C)C(=O)CC(c1cc(OC)ccc1OC)C2 (centres undefined),57*,-10,0,0,1.7
Cc1cc2nc(C)n(CCCNC(=O)Nc3ccc(C#N)cc3)c2cc1C,0,60*,3,0,x
Cc1ccc(N2CC(C(=O)OCc3ccccc3F)CC2=O)cc1 (centres undefined),2,-3,1,0,-1.5
COc1cccc(-c2nn(C)c3sc(C(=O)Nc4ccc5c(c4)OCCO5)cc23)c1,30,-36,5,0,-0.36
Cc1ccc(/C([O-])=C(/C(=S)NCc2ccco2)[n+]2ccccc2)cc1,x,100*,2,0,-0.08
CN(C)S(=O)(=O)c1cccc(-c2nnc(SCc3cc(Cl)cc4c3OCOC4)n2N)c1,6,99*,1,0,-0.01
O=C(CN1C(=O)CCSc2ccc(S(=O)(=O)N3CCOCC3)cc21)Nc1cccc(F)c1,4,38,-11,0,x
COC(=O)C(NC(=O)CCC(=O)N[C@@H](C(=O)OC)c1ccccc1)c1ccccc1 (some centres undefined),14,-19,0,0,x
CCOC(=O)c1c(CN2CCN(CCO)CC2)n(C)c2cc(Br)c(OC)cc12,6,4,5,0,x
NC[C@@H]1O[C@H](C23CC4CC(CC(C4)C2)C3)Cc2c1ccc(O)c2O,28,-1,101*,0,-0.63
O=C(CCC(=O)c1cccs1)NCCc1ccc(F)cc1,1,x,-1,0,x
CN(Cc1cc([N+](=O)[O-])ccc1Cl)C(=O)C[n+]1ccccc1,1,46,-14,0,x
